Screens: PubChem, National Center for Advancing Translational Sciences (NCATS)
Rows were chosen to be rich in hits. Some 8.1% of all compounds tested hit in one or more screens of this group.
ELG1 repair inh = ELG1-dependent DNA repair inhibition. Potency, µM (top dose mostly 46.1 µM), actives largely listed as inhibitors. actives 2.3% (n = 330,000). HEK293T ELG1-luciferase reporter, luminescence, 16 h; DNA damage induced by 5-fluorouridine; note: nearly all actives have a fitted effect of over 55% in size
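Step one: seed 2,000 cells per well. Step two: pin-transfer compound or DMSO alongside 5-fluorouridine. Step three: incubate 16 hr, 37 °C, 5% CO2. Step four: add ONE-Glo, wait 30 min, read luminescence.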
KB-3-1 cytotox = KB-3-1 parental cell cytotoxicity | Potency, µM (top dose mostly 46.1 µM), usual class: cytotoxic | KB-3-1 viability, CellTiter-Glo ATP luminescence, 72 h | actives 1.4% (n = 400,000); note: nearly all actives have a fitted effect of over 60% in size
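72 h, 37 °C compound treatment of KB-3-1 parental cells; CellTiter-Glo added, 10 min, luminescence read. Data corrected against DMSO-only plates and normalized before curve fitting.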
SW480 rereplic = inducers of DNA re-replication in SW480 colon cancer cells; SW480 DNA re-replication, Hoechst DNA content imaging, 48 h; Potency, µM (doses to about 46.1 µM), actives largely listed as activators; actives 1.8% (n = 340,000); AID 624297; note: nearly all actives have a fitted effect of over 55% in size
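Image-based read-out: total Hoechst fluorescence of nuclei (405 nm excitation, 500-530 nm emission), with hits raising the fraction of high-intensity nuclei. SW480 colon cells incubated 48 hr with compounds at 37 C.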
MCF10A rereplic = induces DNA re-replication in MCF 10a normal breast cells; Potency, µM (highest dose often 46.1 µM), usual class: activators; actives 2.9% (n = 350,000); MCF 10A DNA re-replication, Hoechst nuclear intensity, 48 h; note: nearly all actives have a fitted effect of over 50% in size
KB-V1 cytotox = KB-V1 MDR subline cytotoxicity; actives 3.4% (n = 400,000); AID 1347076; KB-V1 MDR cells viability, CellTiter-Glo, 72 h; Potency, µM (top dose mostly 46.1 µM), most hits filed as cytotoxic; note: nearly all actives have a fitted effect of over 60% in size
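Cytotoxicity toward P-gp-expressing KB-V1 cells was determined as loss of CellTiter-Glo luminescence after 72 h at 37 degrees C. Compounds were tested in quantitative HTS format across a concentration range, with curves fitted to normalized data.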
Large screens that a line does not name were inactive. Calls come from the whole dose curve; as a rule, active = well fitted curve in the direction sought with a large enough effect; inconclusive = small, poorly fitted or top-dose-only effect, or another doubt; inactive = no such curve, though single readings can be large; an effect the other way counts as inactive or inconclusive.

Cc1ccc(/C=C/C(O)=C2/C(=O)N(C)C3(C)CC2c2ccccc2O3)cc1 (stereo not drawn)	ELG1 repair inh inconclusive, KB-3-1 cytotox 15µM, SW480 rereplic inconclusive, MCF10A rereplic inconclusive
CN(C)CCCN1c2ccccc2Sc2ccc3ccccc3c21	KB-3-1 cytotox inconclusive, SW480 rereplic inconclusive, MCF10A rereplic inconclusive, KB-V1 cytotox 18.4µM (no result: ELG1 repair inh)
CCCN1C(=O)C(=O)N(CC(=O)c2cc(C)n(C3CC3)c2C)C1=O	ELG1 repair inh inconclusive, KB-3-1 cytotox inconclusive, KB-V1 cytotox 21µM
CC(=O)Nc1ccc(NC(=O)C(C)OC(=O)CCCc2c[nH]c3ccccc23)cc1 (stereo not drawn)	SW480 rereplic 6.5µM
Cc1ccc(S(=O)(=O)c2nc(S(=O)(=O)c3ccccc3)sc2NCCCOC(C)C)cc1	none (no result: ELG1 repair inh, SW480 rereplic, MCF10A rereplic)
Cc1nc2cc(C(=O)O)ccc2n1-c1ccc(F)cc1F	none
CCOC(=O)c1ccc(NC2=CC(c3ccc(F)cc3)N(c3ccc(C(=O)OCC)cc3)C2=O)cc1 (stereo not drawn)	none (no result: ELG1 repair inh, SW480 rereplic, MCF10A rereplic)
C[C@@H]1CN([C@@H](C)CO)C(=O)CCCn2nncc2CO[C@@H]1CN(C)C(=O)Nc1cccc(C(F)(F)F)c1	KB-3-1 cytotox inconclusive (no result: ELG1 repair inh, SW480 rereplic, MCF10A rereplic)
COc1ccc(C(CNC(=O)c2cc3ccccc3cc2OC)N2CCCC2)cc1 (stereo not drawn)	KB-V1 cytotox 4.6µM
Cc1cccc(C)c1NC(=O)COC(=O)c1ccccc1Nc1ccccc1	none
CCn1c(=N)n(CC(=O)OC)c2ccccc21	none
Cc1ccc(NC(=O)c2ccc(C(=O)c3ccccc3)cc2)nc1	ELG1 repair inh inconclusive, KB-3-1 cytotox 14.6µM, SW480 rereplic inconclusive, KB-V1 cytotox inconclusive
COc1ccc2nc(NC(=O)CSc3nccc(C)n3)sc2c1	KB-V1 cytotox 23µM
CC1CCN(C(=O)c2scc3c2OCCO3)CC1	ELG1 repair inh 18.4µM
FC(F)(F)c1ccc(Cl)c(N/N=C/c2ccc(N3CCOCC3)s2)c1	SW480 rereplic inconclusive, MCF10A rereplic inconclusive
COc1ccc(-c2csc3ncnc(Sc4nnnn4C)c23)cc1	ELG1 repair inh inconclusive, KB-3-1 cytotox inconclusive, MCF10A rereplic inconclusive, KB-V1 cytotox inconclusive
Cc1sc2nc(SCC(=O)NCCO)n(C)c(=O)c2c1C	KB-V1 cytotox inconclusive
CCC(C)Sc1cccc(-c2nc3cc(C)ccn3c2NCc2ccccc2)c1 (stereo not drawn)	ELG1 repair inh inconclusive, SW480 rereplic inconclusive, MCF10A rereplic inconclusive
Cc1ccc2nc3cc([N+](=O)[O-])cc([N+](=O)[O-])c3cc2c1	KB-3-1 cytotox inconclusive, SW480 rereplic 0.651µM, MCF10A rereplic inconclusive, KB-V1 cytotox inconclusive
Cc1ccc(N2C(=O)C3C(C2=O)C(C(=O)c2ccc(Cl)cc2)N2CCCC32)cc1 (stereo not drawn)	ELG1 repair inh inconclusive, KB-V1 cytotox inconclusive
COc1ccc(C(=O)c2oc3ccc(OC)cc3c2N)cc1	ELG1 repair inh inconclusive, MCF10A rereplic 26µM
O=C(Cc1ccccc1)NCCS(=O)(=O)N1CCN(c2cccc(Cl)c2)CC1	KB-V1 cytotox inconclusive
Cc1nn(-c2ccccc2)c(Cl)c1C(=O)N1CCN(c2ncnc3c2cnn3-c2ccccc2)CC1	ELG1 repair inh 7.31µM, KB-3-1 cytotox inconclusive, SW480 rereplic inconclusive, MCF10A rereplic inconclusive, KB-V1 cytotox inconclusive
Cc1ccc(C=Nc2ccccc2C(=O)Nc2ccccc2)cc1	ELG1 repair inh inconclusive, MCF10A rereplic inconclusive
CN(C(=O)C(C)(C)C)c1ccc(OCC(=O)N2CCc3ccccc3C2)cc1	ELG1 repair inh inconclusive, KB-3-1 cytotox inconclusive, KB-V1 cytotox 4.61µM
O=C(NS(=O)(=O)c1ccc(NC(=O)C2CCCO2)cc1)c1ccccc1 (stereo not drawn)	none
Cc1ccc(C2CN(C)C3(C(=O)Nc4ccccc43)C23COc2ccccc2C3=O)cc1 (stereo not drawn)	KB-3-1 cytotox inconclusive, SW480 rereplic inconclusive, MCF10A rereplic inconclusive, KB-V1 cytotox 21µM
CCOc1cc(C(N)=O)cc(OCC)c1OCC	none
CCCc1cc(C(=O)N2CCCC(C(=O)c3ccc(Cl)cc3)C2)n(C)n1 (stereo not drawn)	none
Cc1cc(C)c(C)c(S(=O)(=O)N2CCC(C(=O)N(C)Cc3nc4ccccc4c(=O)[nH]3)CC2)c1C	KB-V1 cytotox 23µM (no result: ELG1 repair inh)
COc1ccccc1/C=C/C(=O)N1CCN(S(=O)(=O)c2cccs2)CC1	ELG1 repair inh 21µM
N#C/C(=N\Nc1ccc(Cl)cc1)C(=O)c1ccsc1	ELG1 repair inh 2.3µM, KB-3-1 cytotox inconclusive, SW480 rereplic inconclusive, MCF10A rereplic inconclusive, KB-V1 cytotox inconclusive
c1ccc2nc(N3CCOCC3)c(N3CCCC3)nc2c1	none (no result: ELG1 repair inh)
Cc1ccc(C(=O)/C=C/C(=O)c2ccc(C)cc2)cc1	ELG1 repair inh inconclusive, MCF10A rereplic 3.66µM
COCCn1cnc2c(c1=O)c1nc3ccccc3nc1n2/N=C/c1ccc(OC)c(OC)c1	ELG1 repair inh 5.8µM, SW480 rereplic inconclusive
O=[N+]([O-])c1nn(-c2ccccc2)n(O)c1=NCc1ccc2c(c1)OCO2	ELG1 repair inh inconclusive
CN1CCN(C(=O)/C=C/c2ccc([N+](=O)[O-])o2)CC1	MCF10A rereplic 21µM
S=C(c1ccc[nH]1)N1CCOCC1	none
C=CCNS(=O)(=O)NC(=O)C1=C(N2CCCC2)COC1=O	ELG1 repair inh inconclusive, KB-3-1 cytotox inconclusive
O=C(O)c1cc(N2C(=O)C=CC2=O)cc(N2C(=O)C=CC2=O)c1	KB-V1 cytotox inconclusive (no result: ELG1 repair inh)
Cc1ccccc1CN(c1ccc(C(=O)Nc2ccccc2C(=O)NCc2ccco2)cc1)S(C)(=O)=O	ELG1 repair inh 7.31µM, KB-V1 cytotox 8.2µM
COc1cccc(N2CCN(C(=O)c3ccc4c(Cl)c5c(nc4c3)CCCC5)CC2)c1	none (no result: ELG1 repair inh, SW480 rereplic, MCF10A rereplic)
Cc1cccc(C2=NN(c3ccc(Br)cc3)[C@@H](C(=O)N3CCOC3=O)[C@@H]2c2ccccc2)c1	SW480 rereplic inconclusive, MCF10A rereplic 1.46µM
C=CCn1c(SCc2ccc(C(=O)Nc3ccccc3)cc2)nnc1-c1ccccc1	KB-V1 cytotox 2.6µM
CC1Cc2cc(S(=O)(=O)NCc3ccccc3Cl)ccc2N1C(=O)C1CCC1 (stereo not drawn)	KB-3-1 cytotox 23µM, KB-V1 cytotox inconclusive (no result: ELG1 repair inh, SW480 rereplic, MCF10A rereplic)
CN(Cc1ccccn1)C(=O)c1cc(COc2ccc(F)cc2Cl)on1	KB-V1 cytotox inconclusive (no result: ELG1 repair inh, SW480 rereplic, MCF10A rereplic)
C=CCNC(=O)COCc1cc(-c2ccc3c(c2)OCO3)on1	ELG1 repair inh inconclusive
Cc1cccc(NC(=S)N(Cc2cccs2)Cc2cc3cc(C)cc(C)c3[nH]c2=O)c1	ELG1 repair inh inconclusive, KB-3-1 cytotox inconclusive, KB-V1 cytotox 20.6µM
Nc1[nH]c(C(=O)c2ccccc2)c(-c2ccc(Br)cc2)c1C(=O)NCCc1c[nH]c2ccccc12	KB-V1 cytotox inconclusive (no result: ELG1 repair inh, SW480 rereplic, MCF10A rereplic)
O=C(CCc1ccc(S(=O)(=O)NC2CCCCC2)cc1)NCc1cccnc1	none
O=C(N/N=C/C=C/c1ccc2c(c1)OCO2)C(O)c1ccccc1 (stereo not drawn)	ELG1 repair inh inconclusive
C=CCn1c(SCC(=O)Nc2c(C)n(C)n(-c3ccccc3)c2=O)nnc1-c1ccncc1	none (no result: ELG1 repair inh, SW480 rereplic, MCF10A rereplic)
